Source: PubChem BioAssay

Target: Calmodulin-1 (Homo sapiens) (UniProt P0DP23)
Assay: CALM1 binders on microarrays, EGTA buffer, profiling panel, biochemical, small-molecule microarray, Cy5-labelled CALM1 (AID 1111);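 note: labelled calmodulin applied in Tris saline Tween buffer holding calcium plus EGTA and DTT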
Conditions: Cy5-CALM1 binding fluorescence, higher = more signal

| SMILES | composite z-score |
| --- | --- |
| COCCOC(=O)N1C(=O)[C@@]2(c3cc(C#CCNC(N)=O)ccc31)[C@H](C(N)=O)[C@H]1C(=O)O[C@H](c3ccccc3)[C@H](c3ccccc3)N1[C@@H]2c1ccccc1OCCO | 0.318 |
| COC(=O)[C@@H]1N=C(c2ccc(OCCCO)cc2)O[C@@H]1C | -0.226 |
| O=C(c1ccccc1)N1C(=O)[C@]2(Cc3ccccc31)N=C(c1ccc(OCCCO)cc1)O[C@@H]2c1ccccc1 | 1.43 |
| O=C(NCCN1CCOCC1)[C@@H]1c2ccccc2C(=O)N(C2Cc3ccccc3C2)[C@H]1c1ccc(CO)cc1 | -0.472 |
| CCCCC(CC)C(O)C1C=CC2C(=O)N(C)C(=O)C2N1Nc1ccccc1 (configuration not stated) | 1.29 |
| CC[C@@H]1C=C(C(=O)O)[C@H](c2ccc(C#N)cc2)N1S(=O)(=O)c1ccc(C)cc1 | 1.45 |
| [N-]=[N+]=Nc1ccccc1C[C@@]1(C(N)=O)N=C(c2ccc(OCCCO)cc2)O[C@@H]1c1ccccc1N=[N+]=[N-] | 1.51 |
| C=CC[C@@H](OC(=O)Nc1ccc(SC)cc1)c1ccc(O)c(F)c1 | -0.818 |
| CS(=O)(=O)CCOC(=O)C1=CC(c2ccc(CO)cc2)=CC(C2CC2)N(Cc2sc3ccccc3c2Cl)C=C1C(=O)OCCS(C)(=O)=O (configuration not stated) | 0.0782 |
| CCOC(=O)C[C@H]1[C@H](OC(=O)c2ccccc2-c2ccccc2)[C@@H](NC(=O)c2ccc3ccccc3n2)c2cc(OCCCO)ccc2N1C(=O)Cc1ccc(OC)cc1 | -0.216 |
| CCOC(=O)C1=C[C@@H](C(C)(C)C)N(S(=O)(=O)c2ccc(C)cc2)[C@H]1c1cccc2ccccc12 | 1.07 |
| Cc1ccc(S[C@]2(C(=O)O)CC(=O)N(C3CCCCC3)[C@@H]2c2ccc(CO)cc2I)cc1 | 1.79 |
